The values below come from ChEMBL document CHEMBL4513216, “Probing the Open Global Health Chemical Diversity Library for Multistage-Active Starting Points for Next-Generation Antimalarials” (ACS Infect Dis, 2020).

Out of some 69,000 compounds screened, about 8,600 (12%) showed an effect of 50% or more. The sample holds strong results, similar compounds and a random draw of the others, so the mix is not that of the screen.

The assay has as its system Plasmodium berghei. Description: Screen against P. berghei liver stage (PbLuc), transformed with Luciferase, at 10uM. In kind it is functional, HepG2. Particulars: tested at 10 uM.
Take `Cc1cc(C)c(CNC(=O)NCCC2CCCO2)c(=O)[nH]1` (stereo not drawn): the INHIBITION is recorded as 1.82%.

With `CN1CCCN(C(=O)NCc2cccnc2-n2cccn2)CC1`, the INHIBITION came to 52.3%.

On to `O[C@H]1CCN(CCCOc2ccccc2F)C[C@@]12CCCO2`, for which the INHIBITION came out at 33.85%.

`NC(=O)COc1cccc(CN2CCCC2c2ccc[nH]2)c1` (stereo not drawn): the INHIBITION came to 62.6%.

Take `O=C(O)c1ccc(CC2CCN(S(=O)(=O)N3CCOCC3)C2)cc1` (stereo not drawn): the INHIBITION was 32.5%.

Take `Cc1nn(C)c(C)c1CC(=O)N1CCc2nnc(N(C)C)cc2C1`: the INHIBITION is 42.65%.

Regarding `Cc1cnn(CC2CCCCN2C(=O)c2c(C)noc2C)c1` (stereo not drawn), the INHIBITION is 11.4%.

In the case of `COc1cc(Oc2ccc(C#N)cn2)ccc1CN1CCCC1`, the INHIBITION turned out to be 82.9%.

For the compound `Cc1ccc2nc(C(=O)N3CCC(CCn4cccn4)CC3)cn2c1`, the INHIBITION was -14.1%.

Turning to `CSc1ccc(C(=O)N2C[C@@H]3CC[C@H]2CN(Cc2cccnc2)C3)cc1`, the INHIBITION was -5.19%.

On to `CCCc1cnc(C)nc1N1CCC(Cc2cccc(C(N)=O)c2)C1` (stereo not drawn), for which the INHIBITION was determined as 52.2%.

For the compound `NC1CCN(C(=O)c2c(F)cccc2Br)CC1`, the INHIBITION was 28.7%.

For `O=C(NCCOc1ncc(Cl)cc1Cl)c1cccnc1`, the INHIBITION was determined as 19.4%.

With `CCOC1COC2(CCN(Cc3ccc(F)cc3)CC2)C1` (stereo not drawn), the INHIBITION stood at -24.5%.

As to `OC(CN1CCOCC1)c1ccc(Br)cc1` (stereo not drawn), the INHIBITION was 1.56%.

Take `Cn1ccc2cc(C(=O)Nc3nc[nH]n3)ccc21`: the INHIBITION worked out at 11.6%.

Consider `O=C1CCCN1Cc1nnc2n1CCCN(C(=O)c1ccc[nH]1)C2`, for which the INHIBITION is 53%.

Take `CCn1ncc2c1CCCC2NCc1cc(C)ccc1OC` (stereo not drawn): the INHIBITION was determined as 9.14%.

Turning to `Cc1ccnn1CCC(=O)N1C[C@@H](O)[C@H](Oc2cccc(F)c2)C1`, the INHIBITION is recorded as 9.93%.

`O=C(Cc1ccsc1)N1CCCC(c2cc(C(F)F)n3ncnc3n2)C1` (stereo not drawn): the INHIBITION worked out at 28%.

With `COc1ccc(-n2cccn2)c(CN2CCC3(CCCN(C)C3=O)C2)c1` (stereo not drawn), the INHIBITION stood at 43.9%.

With `NC(=O)c1ccc(OCCCN2C[C@H](C3CC3)[C@@H](N)C2)cc1`, the INHIBITION stood at -13.4%.

Turning to `O=C(NC1CC1)c1cc(C2CC2)nc2onc(C3CCNCC3)c12`, the INHIBITION is on record as 24.2%.

`Cc1nc2cc(O)nn2c(C)c1CCC(=O)NCCc1ccccc1`: the INHIBITION stood at 22.3%.

Consider `Fc1cccc(C2CCCN2Cc2nnnn2C2CC2)c1` (stereo not drawn), for which the INHIBITION worked out at 31.1%.

For the compound `COC[C@@]12CCC[C@@H]1CN(C(=O)COC1CCCC1)C2`, the INHIBITION is on record as 32.5%.

In the case of `CC(NC(=O)N1CCNC(=O)CC1)c1ccc(C(F)(F)F)cc1` (stereo not drawn), the INHIBITION is 48.2%.

Turning to `COCCNC(=O)C1CC(=O)N(c2n[nH]c3cccc(F)c23)C1` (stereo not drawn), the INHIBITION was -23.7%.

For the compound `CN1CCN(Cc2cscn2)CC(C(=O)N(C)C)C1` (stereo not drawn), the INHIBITION came to 43.8%.

Turning to `CN(Cc1cccnc1)[C@@H]1CN(Cc2nccn2C)[C@@H]2CCCO[C@H]12`, the INHIBITION was determined as -27%.

For the compound `COCCN1CCCN(C(=O)c2scnc2C)CC1`, the INHIBITION is on record as -2.03%.

Turning to `CN(c1ccc(CNC(=O)c2c[nH]c(=O)c(Cl)c2)cc1)C1CCCCC1`, the INHIBITION is 77.6%.

Take `Cc1noc(C)c1CNC(=O)N1CCCC(C)CC1` (stereo not drawn): the INHIBITION was -30.6%.

On to `Cc1cc(SC(C)(C)C)ccc1NC(=O)CNC(N)=O`, for which the INHIBITION is listed as 22.2%.

Regarding `Fc1ccc(OCCNCCn2cccn2)cc1`, the INHIBITION came to 0.914%.

As to `Nc1nccc(-c2c[nH]nc2C2CCCCC2)n1`, the INHIBITION was 41.2%.

On to `O=C(CSC(F)(F)F)N1CCC2(CCCN(C3CCOCC3)C2=O)C1` (stereo not drawn), for which the INHIBITION was -36.6%.

For `O=C(NCC1CC1)c1cc(C2CC2)nc2onc(C3CCCNC3)c12` (stereo not drawn), the INHIBITION is listed as -3.11%.

For the compound `Cc1cc(F)c(S(=O)(=O)NCC(C)(C)N)cc1F`, the INHIBITION stood at 37.6%.

Consider `COc1c(C2CCCN2C(=O)c2scnc2C)c(C)nn1C` (stereo not drawn), for which the INHIBITION amounted to 25.1%.

For the compound `CN1CCN(C)C(CNC(=O)N(C)Cc2ccccc2Cl)C1` (stereo not drawn), the INHIBITION worked out at 17.1%.

Consider `Cc1noc(C)c1CN(C)c1ncnc2onc(C)c12`, for which the INHIBITION came out at 74.7%.

As for `Cc1ccc(F)cc1S(=O)(=O)NCc1[nH]ncc1Br`, the INHIBITION stood at 1.62%.

For `Cc1nc(C2CCCN(C(=O)c3ccc(N4CCCC4)nn3)C2)no1` (stereo not drawn), the INHIBITION is given as -19.4%.

Take `CCn1ncc2c1C(COC)N(C(=O)c1cccs1)CC2` (stereo not drawn): the INHIBITION is given as 51.2%.

In the case of `CN(CC1COc2ccccc2O1)C(=O)NCCCn1cccn1` (stereo not drawn), the INHIBITION was determined as -14.4%.

As for `COc1ccccc1C1(O)CCCN(C(=O)c2csc(C(C)=O)c2)C1` (stereo not drawn), the INHIBITION is 36%.

For `CC(C)OC(=O)[C@@H]1CCN(C(=O)c2ccccn2)[C@@H]1c1ccc(F)cc1`, the INHIBITION worked out at -18.8%.

For the compound `CN(CCN1CCCCCC1)c1nccc(N2CCC(O)C2)n1` (stereo not drawn), the INHIBITION was 27.6%.

On to `Cc1ccc(C(=O)NCc2ccc(N(C)C)cc2)cn1`, for which the INHIBITION was 32%.

Regarding `CN(C)c1nc2c(c(=O)[nH]1)CCN(C(=O)C1CCCO1)C2` (stereo not drawn), the INHIBITION is on record as 6.26%.

Take `CCOc1nnc(CN2CCCC(c3nc4ccccc4[nH]3)C2)s1` (stereo not drawn): the INHIBITION was 22.8%.

Turning to `COc1cc(C(=O)Nc2nc(C)no2)ccc1OC(F)F`, the INHIBITION turned out to be 81.1%.
